Results as given in PubChem BioAssay (EPA / NIEHS).
Values joined by “and” are separate entries in the source; they are usually repeats but may differ in a detail not shown here. Identical values can stand only once. Records with an inconclusive call do not appear. The source holds several records for some structures; these can differ, active in one and inactive in another. Active and inactive are the calls of the source. Rule for the calls, unless noted: active = hit-call score of the fitted dose curve at least 0.9, where 1 is the maximum; inconclusive = response in the unintended direction; inactive = score below 0.9.

Legend:
[1] = Tanguay_ZF_120hpf_TRUN_legacy: (Legacy) Oregon State University Tanguay Lab 120 Hour Post-fertilization zebrafish Assay for Truncated Body (AID 2283655)
Summary of the method: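 Single dechorionated zebrafish embryos received test chemical from 6 hpf in 0.64% DMSO, kept at 28C. At 120 hpf, brightfield inspection noted any truncated body.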

[2] = Tanguay_ZF_120hpf_NC_legacy: (Legacy) Oregon State University Tanguay Lab 120 Hour Post-fertilization zebrafish Assay for Notochord and Tail Malformation (AID 2283656)
Summary of the method: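 Binary scoring of notochord distortion by brightfield microscopy; embryos dying were not scored. Wild-type Tropical 5D embryos, chorion removed, exposed singly and statically from 6 to 120 hpf, 28C, sealed, 0.64% DMSO.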

[3] = read-out: ABC Transporter (ABCB1), ABCB1 (gene 5243); assay: CLD_ABCB1_6hr: CellzDirect (CLD) Gene Expression Assay for ABC Transporter (ABCB1) at 6 hours (AID 2283659);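 note: hits raise ABCB1 transcript above the DMSO vehicle baseline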
Summary of the method: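 ABCB1 transcript measured by quantitative nuclease protection assay, chemiluminescent read-out, 6 h after dosing human hepatocyte cultures (0.2% DMSO vehicle, daily redosing). Activity fitted as increase over DMSO baseline; cytotoxicity flagged by phase-contrast morphology.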

[4] = read-out: alkyl and aryl transferase (GSTA2), GSTA2 (gene 2939); assay: CLD_GSTA2_6hr: CellzDirect (CLD) Gene Expression Assay for alkyl and aryl transferase (GSTA2) at 6 hours (AID 2283666)
Summary of the method: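 GSTA2 transcript induction at 6 h, quantified by nuclease protection (qNPA) with chemiluminescent detection, in human liver primary hepatocytes exposed to several compound concentrations with 0.2% DMSO as baseline; phase-contrast morphology annotated apparent cytotoxicity.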

[5] = Tanguay_ZF_120hpf_TR_legacy: (Legacy) Oregon State University Tanguay Lab 120 Hour Post-fertilization zebrafish Assay for Touch Response (AID 2283667)
Summary of the method: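 Readout is presence or absence of touch response in 120 hpf zebrafish larvae, assessed by brightfield observation after continuous static exposure at 28C. Final vehicle was 0.64% (vol/vol) DMSO.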

[6] = read-out: organic anion transporter (SLCO1B1), SLCO1B1 (gene 10599); assay: CLD_SLCO1B1_6hr: CellzDirect (CLD) Gene Expression Assay for organic anion transporter (SLCO1B1) at 6 hours (AID 2283668);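 note: active means mRNA induction above DMSO baseline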
Summary of the method: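 SLCO1B1 mRNA induction measured 6 h after dosing by quantitative nuclease protection with chemiluminescent read-out, in human primary hepatocyte cultures given chemicals at several concentrations (vehicle 0.2% DMSO). Increase over DMSO baseline fitted; morphology-based cytotoxicity annotated yes/no.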

[7] = read-out: sulfotransferase (SULT2A), SULT2A1 (gene 6822); assay: CLD_SULT2A_6hr: CellzDirect (CLD) Gene Expression Assay for sulfotransferase (SULT2A) at 6 hours (AID 2283669);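 note: hits raise transcript level above the DMSO vehicle baseline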
Summary of the method: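 Measured 6 h after dosing, SULT2A1 mRNA in human hepatocyte lysates was quantified by S1 nuclease protection with chemiluminescent detection. Increases fitted against 0.2% DMSO vehicle baseline; phase-contrast cytotoxicity recorded yes/no.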

[8] = read-out: glucuronosyltransferase (UGT1A1), UGT1A1 (gene 54658); assay: CLD_UGT1A1_6hr: CellzDirect (CLD) Gene Expression Assay for glucuronosyltransferase (UGT1A1) at 6 hours (AID 2283672)
Summary of the method: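 UGT1A1 mRNA induction, read by quantitative nuclease protection assay, 6 h after dosing primary human hepatocytes (two donors, 0.2% DMSO vehicle). Gain of signal fitted relative to vehicle.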

[9] = CLD_ACTIN_6hr: CellzDirect (CLD) Gene Expression Assay for Baseline Control (Actin) at 6 hours (AID 2283676);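 note: active means increased actin mRNA relative to DMSO vehicle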
Summary of the method: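 Baseline actin transcript level measured by qNPA (S1 nuclease protection, chemiluminescence) in human hepatocyte cultures 6 h after chemical exposure; 0.2% DMSO vehicle as reference, cytotoxicity noted from morphology.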

[10] = read-out: Cytochrome P450 2B6 (Homo sapiens) (UniProt P20813); assay: CLD_CYP2B6_6hr: CellzDirect (CLD) Gene Expression Assay for xenobiotic metabolism (CYP2B6) at 6 hours (AID 2283677);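 note: actives raise CYP2B6 transcript above DMSO baseline so AC50 marks an inducer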
Summary of the method: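 CYP2B6 transcript levels, read by chemiluminescent qNPA, were fitted for increase versus DMSO baseline; cultured human liver hepatocytes from two donor preparations were harvested 6 h after exposure to test chemicals at multiple concentrations.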

[11] = CCTE_Padilla_ZF_144hpf_TERATOSCORE: (Legacy) CCTE's 144 Hour Post-fertilization zebrafish Assay Teratoscore, Padilla Lab (AID 2283679; active = hit-call score of the fitted dose curve at least 0.9, where 1 is the maximum; inactive = score below 0.9;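 for AC50: zebrafish embryos with chorions exposed by immersion from 6-8 hpf to 5 dpf with daily renewal; teratogenicity score from eye scoring of death hatching and malformations at 144 hpf; higher score means more developmental defects relative to DMSO baseline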)
Summary of the method: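 Larvae scored by eye at 144 hpf for death, hatching and malformations after a day in clean Hanks'. Before that, daily-renewed exposure at 80 uM (0.4% DMSO, 26C) from roughly 6-8 hpf through 5 dpf, 4 embryos per chemical.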

[12] = CLD_ACTIN_24hr: CellzDirect (CLD) Gene Expression Assay for Baseline Control (Actin) at 24 hours (AID 2283670)
Summary of the method: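 This 24 h qNPA (S1 nuclease protection, chemiluminescence) actin transcript readout in cultured human liver primary cells serves as baseline control. Signal is fitted upward relative to 0.2% DMSO; chemicals tested at multiple concentrations across two donor preparations.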

[13] = read-out: Cytochrome P450 2C19 (Homo sapiens) (UniProt P33261); assay: CLD_CYP2C19_6hr: CellzDirect (CLD) Gene Expression Assay for xenobiotic metabolism (CYP2C19) at 6 hours (AID 2283678)
Summary of the method: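 CYP2C19 transcript induction was quantified by quantitative nuclease protection assay with chemiluminescent read-out, 6 h after dosing. Cells were primary human hepatocytes from two donor preparations, given fresh dosing solutions daily in 0.2% DMSO vehicle. Activity was relative to DMSO.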

[14] = read-out: solute carrier (SLC10A1), SLC10A1 (gene 6554); assay: LTEA_HepaRG_SLC10A1: Life Technologies and Expression Analysis (LTEA) Assay for solute carrier (SLC10A1) using HepaRG (AID 2283657; active = hit-call score of the fitted dose curve at least 0.9, where 1 is the maximum; inactive = score below 0.9); conditions: mRNA level, 48 h; actives raise or lower the signal
Summary of the method: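 Cryopreserved HepaRG cells are thawed, plated and cultured 48 h; medium is then switched to serum-free induction medium and chemicals added (8 points, max 100 uM, 0.5% DMSO). After 48 h, RNA is isolated and SLC10A1 quantified by qRT-PCR.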

[15] = read-out: matrix metalloproteinase-1 (MMP1), MMP1 (gene 4312); assay: LTEA_HepaRG_MMP1: Life Technologies and Expression Analysis (LTEA) Assay for matrix metalloproteinase-1 (MMP1) using HepaRG (AID 2283658; active = hit-call score of the fitted dose curve at least 0.9, where 1 is the maximum; inactive = score below 0.9); conditions: mRNA level, 48 h; actives raise or lower the signal
Summary of the method: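 In this screen, human liver HepaRG cultures receive each chemical in duplicate for 48 h (top 100 uM, 0.5% DMSO). MMP1 expression is then quantified by TaqMan qRT-PCR with ACTB/GAPDH/POLR2A normalization.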

[16] = tested on: Thyroperoxidase (TPO), gene 54314; assay: CCTE_Simmons_AUR_rTPO: CCTE's Amplex UltraRed Assay for Thyroperoxidase (TPO) Inhibition, Simmons Lab (AID 2283662);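 note: potency for loss of signal meaning inhibition of peroxidase activity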
Summary of the method: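 Endpoint is decreased Amplex UltraRed fluorescence after a 30-min, 37C reaction of rat thyroid microsomes with 300 uM H2O2. Eight test concentrations (5 nM–87.5 uM final) in 0.5% DMSO, three biological replicates each.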

[17] = CCTE_Simmons_CellTiterGLO_HEK293T: Viability Assessment in CCTE's Assays for Thyroperoxidase (TPO) Inhibition, Simmons Lab (AID 2283665);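 for AC50: cells exposed to compound for 24 h before readout; actives reduce ATP signal below DMSO vehicle meaning cytotoxicity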
Summary of the method: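 Cells were seeded overnight, then exposed to an eight-point series up to 87.5 uM final for 24 hours. CellTiter-Glo reagent was added and luminescence read after 20 min, giving ATP-based viability versus DMSO.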

[18] = read-out: Cytochrome P450 (CYP24A1_1), CYP24A1 (gene 1591); assay: LTEA_HepaRG_CYP24A1_1: Life Technologies and Expression Analysis (LTEA) Assay for Cytochrome P450 (CYP24A1_1) using HepaRG (AID 2283671; active = hit-call score of the fitted dose curve at least 0.9, where 1 is the maximum; inactive = score below 0.9); conditions: mRNA level, 48 h; actives raise or lower the signal
Summary of the method: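 Cultures of human HepaRG were treated in duplicate for 48 h (0.5% DMSO vehicle, highest dose 100 uM). CYP24A1 mRNA by qRT-PCR, normalized to ACTB, GAPDH, POLR2A.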

[19] = read-out: xenobiotic metabolism (CYP1A1), CYP1A1 (gene 1543); assay: CLD_CYP1A1_6hr: CellzDirect (CLD) Gene Expression Assay for xenobiotic metabolism (CYP1A1) at 6 hours (AID 2283661)
Summary of the method: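 Read-out 6 h post-dose: qNPA chemiluminescent quantitation of transcript induction against 0.2% DMSO. Cells were cultured primary human hepatocytes from two separate donor preparations; phase-contrast morphology annotated apparent cytotoxicity.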

[20] = read-out: xenobiotic metabolism (CYP1A2), CYP1A2 (gene 1544); assay: CLD_CYP1A2_6hr: CellzDirect (CLD) Gene Expression Assay for xenobiotic metabolism (CYP1A2) at 6 hours (AID 2283663)
Summary of the method: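 mRNA levels quantified by quantitative nuclease protection assay with chemiluminescence, 6 h after dosing human primary hepatocyte cultures (two donors) across several concentrations, vehicle 0.2% DMSO. Induction fitted upward versus DMSO; phase-contrast cytotoxicity annotated.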

Measured: AC50

Sequence of Cytochrome P450 2C19 (Homo sapiens) (P33261 whole entry, looked up): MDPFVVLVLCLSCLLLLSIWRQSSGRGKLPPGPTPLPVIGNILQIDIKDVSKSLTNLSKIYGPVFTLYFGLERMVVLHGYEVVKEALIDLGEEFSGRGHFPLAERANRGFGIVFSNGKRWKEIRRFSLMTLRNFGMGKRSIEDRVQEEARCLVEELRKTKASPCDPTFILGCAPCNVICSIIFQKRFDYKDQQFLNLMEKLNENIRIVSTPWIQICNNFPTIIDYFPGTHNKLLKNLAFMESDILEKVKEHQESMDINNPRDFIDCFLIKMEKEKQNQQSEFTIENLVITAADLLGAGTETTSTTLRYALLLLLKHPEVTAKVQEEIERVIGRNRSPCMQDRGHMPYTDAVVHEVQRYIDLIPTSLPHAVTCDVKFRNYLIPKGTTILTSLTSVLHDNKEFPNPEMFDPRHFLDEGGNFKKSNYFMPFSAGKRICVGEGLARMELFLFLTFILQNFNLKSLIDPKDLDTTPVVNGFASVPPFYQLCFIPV

CCN(CC)C(=O)c1cccc(C)c1
active: [10] 2.38 µM
inactive: [1] | [2] | [3] | [4] | [5] | [6] | [7] | [8] | [9] | [11]

CCCCCOC(=O)COc1cc(N2C(=O)C3=C(CCCC3)C2=O)c(F)cc1Cl
active: [10] 20 µM | [11] 3.14 µM
inactive: [1] | [2] | [3] | [4] | [5] | [7] | [12] | [8] | [13]

CCCCC(CC)COC(=O)c1ccccc1C(=O)O (stereo not drawn)
inactive: [1] | [2] | [3] | [6] | [7] | [8] | [13]
active: [10] 4.36 µM | [11] 0.608 µM

CCCCOCCOCCOCc1cc2c(cc1CCC)OCO2
active: [1] 48 µM | [14] 67.7 µM | [16] 34.2 µM | [10] 1.27 µM | [11] 15.3 µM
inactive: [2] | [15] | [17] | [5] | [7] | [18] | [8]

O=C(c1ccc(O)cc1O)c1ccc(O)cc1O
active: [16] 0.19 µM | [11] 95.2 µM
inactive: [1] | [2] | [17]

CC(C)CCCCCCc1ccc(O)cc1
active: [16] 20.6 µM | [17] 6.47 µM | [11] 8.06 µM
inactive: [1] | [2] | [5]

O=C(O)C1(C(=O)Nc2ccc(Cl)cc2Cl)CC1
active: [11] 22.7 µM
inactive: [1] | [2] | [19] | [4] | [5] | [7] | [12] | [9] | [13]

CC(C)(c1ccc(O)cc1)c1ccc(O)cc1
inactive: [1] | [2] | [3] | [17] | [4] | [7] | [12] | [8] | [9]
active: [1] 25.9 µM and 43.8 µM | [5] 47.4 µM and 24.4 µM and 46 µM | [10] 14.2 µM | [11] 57 µM and 66.2 µM

CCCCC(CC)CN1C(=O)C2C3C=CC(C3)C2C1=O (stereo not drawn)
active: [10] 4.33 µM | [11] 13 µM
inactive: [1] | [2] | [3] | [5] | [7] | [8] | [9]

C=CCOC(Cn1ccnc1)c1ccc(Cl)cc1Cl (stereo not drawn)
active: [10] 0.0186 µM | [11] 2.91 µM
inactive: [1] | [2] | [3] | [4] | [5] | [6] | [7] | [12] | [8] | [9]

CCSC(=O)N(CC(C)C)CC(C)C
active: [10] 3.55 µM
inactive: [1] | [2] | [20] | [4] | [5] | [6] | [7] | [8] | [9] | [11]

N#CSCSc1nc2ccccc2s1
active: [14] 83.6 µM | [16] 2.57 µM | [17] 9.18 µM | [11] 0.651 µM
inactive: [1] | [2] | [15] | [3] | [4] | [5] | [7] | [12] | [18] | [8] | [9]

S=C(S)NCCNC(=S)S.[Mn+2].[S-]C([S-])=NCCN=C([S-])[S-].[Zn+2]
inactive: [1] | [2] | [3] | [17] | [5] | [6] | [7] | [12] | [18] | [8] | [11]
active: [14] 1.74 µM | [10] 2.55 µM | [11] 29.3 µM
